Screening results from PubChem.
PKM2 activator: increases activity of human pyruvate kinase M2; P14618; purified PKM2, Kinase-Glo ATP luminescence, activation; response scale: 0% is enzyme alone, no compound; Potency, µM (titrated, usually from 57.5 µM), inactives show at the highest dose activation, usual class: activators; actives 0.34% (n = 260,000); AID 1631; also: potency is read from the fitted curve at half-maximal effect; % is scaled to controls: 0 for no effect and ±100 for the full control effect; nearly all actives have a fitted effect of over 55% in size
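Purified hPK-M2 (>95% pure) converted ADP (0.1 mM final) to ATP with 0.5 mM PEP in 50 mM imidazole pH7.2, KCl, MgCl2, Tween 20, BSA; 1 h at room temperature. ATP detected by Kinase-Glo luminescence.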
IL2 activator: IL-2 activation. actives 0.065% (n = 360,000). IL-2 activation reporter assay, cell-based qHTS; stimulated with anti-CD3/CD4/CD28 beads; in transgenic mouse T cells. activation, % (series mostly up to about 46 µM); in the data active = activation above about 50%; inconclusive = mostly about 30% to 49%; also: 0% is about no effect
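EGFP and DsRed fluorescence is measured by plate cytometry in unstimulated transgenic mouse T cells exposed to compound for 60 minutes, then stimulated 18 hours at 37 degrees C with anti-CD3/anti-CD4 beads plus anti-CD28.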
B2AR arrestin: recruits beta-arrestin to the human beta2-adrenergic receptor; P07550; beta-arrestin recruitment to beta2AR, cell-based reporter; Potency, µM (highest dose often 46.1 µM), without a hit: top-dose activation, usual class: activators; actives 0.02% (n = 330,000);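 also: potency is read from the fitted curve at half-maximal effect; 0% = DMSO controls and full agonism = EC100 isoproterenol or metaproterenol; nearly all actives have a fitted effect of over 65% in size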
Target sequence (P07550 whole entry, looked up): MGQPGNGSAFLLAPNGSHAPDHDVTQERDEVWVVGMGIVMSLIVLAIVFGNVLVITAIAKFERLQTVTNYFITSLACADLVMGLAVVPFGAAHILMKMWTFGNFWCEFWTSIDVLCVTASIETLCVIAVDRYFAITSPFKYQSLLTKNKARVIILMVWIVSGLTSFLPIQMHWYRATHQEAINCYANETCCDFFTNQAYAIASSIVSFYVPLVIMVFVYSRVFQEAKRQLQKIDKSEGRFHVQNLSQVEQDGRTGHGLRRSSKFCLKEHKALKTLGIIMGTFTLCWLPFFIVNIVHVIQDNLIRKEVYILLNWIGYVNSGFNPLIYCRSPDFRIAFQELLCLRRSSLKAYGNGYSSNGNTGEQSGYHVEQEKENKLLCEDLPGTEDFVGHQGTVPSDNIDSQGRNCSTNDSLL
Epigenetic derep: epigenetic control regulation, reporter derepression. actives 0.2% (n = 280,000). murine LDR cells, GFP reporter derepression, 30 h. Potency, µM (series often up to 53.9 µM), for the others: at the highest dose GFP activation, hits mostly activators. AID 1865; also: potency is read from the fitted curve at half-maximal effect; % of control where 0% means no effect; nearly all actives have a fitted effect of over 60% in size
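Murine LDR cells carrying a silenced, genomically integrated CMV-driven GFP reporter were exposed to compound for 30 hours at 37 C. After PBS washes, GFP-positive cells (20–120 um objects) were counted by laser-scanning microplate cytometry.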
PINK1 modulator: changes PINK1 expression; AID 624263; Potency, µM (doses to about 76.6 µM), without a hit: top-dose activation (PINK1 increase), actives largely listed as activators; PINK1 immunofluorescence, high-content cytometry, 24 h; actives 0.2% (n = 410,000); active = well fitted activation curve with a large enough effect; inconclusive = small, poorly fitted or top-dose-only effect; cell line not stated here; also: potency is read from the fitted curve at half-maximal effect; % of control where 0% means no effect; nearly all actives have a fitted effect of over 65% in size
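Measures PINK1 amount and localization on or inside mitochondria by immunofluorescence. Stable cells get compounds at 5 concentrations for 24 hours before fixation and staining; CCCP controls included.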
* = called active by the depositor; [ ] = another dose, or the depositor's remark. Shown are actives, neighbours in structure and some others; about 0.58% of the full set was active somewhere. Unless noted, calls follow the shape of the dose curve; as a rule, active = well fitted curve in the direction sought with a large enough effect; inconclusive = small, poorly fitted or top-dose-only effect, or another doubt; inactive = no such curve, though single readings can be large; an effect the other way counts as inactive or inconclusive.

`CN(C)S(=O)(=O)c1ccc(C(=O)NCCN2C(=O)S/C(=C\c3cccnc3)C2=O)cc1` gave PKM2 activator 16µM*, IL2 activator -1, B2AR arrestin 0%, Epigenetic derep 0% and PINK1 modulator 2%.
Screening CCOc1ccc(NC(=O)c2c(Nc3ccc(OC)cc3OC)sc(C(=O)c3ccc(Cl)cc3)c2N)cc1 returned Epigenetic derep 0% and PINK1 modulator 5%.
CC(C)(C)c1ccc(C(=O)N2CCC3(CC2)CC3C(=O)NCCc2ccccn2)cc1 (centres undefined) was read as PINK1 modulator 0%.
For Cc1ccc(NS(=O)(=O)c2cc3[nH]c(=O)c(=O)[nH]c3cc2C)cc1Cl the results were Epigenetic derep -1% and PINK1 modulator 4%.
For N#C/C(=C\c1ccc(N2CCOCC2)o1)C(=O)NC1CCCCC1 the results were PKM2 activator 4%, IL2 activator 2, B2AR arrestin -1%, Epigenetic derep 4% and PINK1 modulator 8%.
`Cc1cnc(SCc2ccccn2)nc1C1CCCN(C(=O)c2cccc(-c3cccc(F)c3)c2)C1` (centres undefined) gave PINK1 modulator 2%.
For O=c1c2ccccc2c(C=Nc2ccccc2O)c(O)n1-c1nccs1 the results were PKM2 activator -5%, IL2 activator 64*, B2AR arrestin 3%, Epigenetic derep -1% and PINK1 modulator 0%.
For O=C(COC(=O)C1(c2ccccc2F)CCCC1)NCc1ccc2c(c1)OCO2 the results were PKM2 activator 16%, IL2 activator 65*, B2AR arrestin 0%, Epigenetic derep 0% and PINK1 modulator 2%.
For CCCCNS(=O)(=O)c1ccc2nc(SCC(=O)c3ccc(C#N)cc3)[nH]c2c1 the results were PKM2 activator 22µM*, IL2 activator 0, B2AR arrestin 4%, Epigenetic derep 0% and PINK1 modulator -2%.
For CCN(CC)c1ccc2cc(-c3nc(-c4cc5ccccc5oc4=O)cs3)c(=O)oc2c1 the results were IL2 activator inconclusive and PINK1 modulator 32µM*.
O=[N+]([O-])c1ccc(/C=C/C2=NN(c3ccccc3)C(c3ccco3)C2)o1 (centres undefined) was read as PKM2 activator -6%, IL2 activator -7, B2AR arrestin -1%, Epigenetic derep 13µM* and PINK1 modulator 14%.
For O=S1(=O)c2ccccc2N=NN1Cc1ccc(Cl)c(Cl)c1 the results were PKM2 activator 26% and Epigenetic derep 1%.
CCn1c2ccccc2c2cc(NC(=O)c3coc(=O)c(Br)c3)ccc21 was read as PKM2 activator -2%, B2AR arrestin 0% and Epigenetic derep 7%.
`Cc1ncc2c(c1CNC(=O)/C=C/c1cccs1)CCN(C(=O)C1CC(=O)OC13CCCCC3)C2` (centres undefined) gave PINK1 modulator 0%.
Screening CCOC(=O)NC(NC(=S)Nc1ccc(OC)cc1)C(Cl)(Cl)Cl (centres undefined) returned PKM2 activator 2%, IL2 activator 3, B2AR arrestin -1%, Epigenetic derep -3% and PINK1 modulator 3%.
For Cc1cc(=O)c2c(O)c3c(O)cc(=O)c4c3c3c(cc(O)c1c23)C(C)(C)C=4O the results were Epigenetic derep 16µM*.
`NNc1nnc2c3cc(F)ccc3n(Cc3ccccc3)c2n1` gave PKM2 activator -2%, IL2 activator 7, B2AR arrestin -1%, Epigenetic derep 1% and PINK1 modulator 32µM*.
For Cc1cccc(NC(=O)CS(=O)(=O)c2c[nH]c3ccccc23)c1C the results were PKM2 activator 25µM*, IL2 activator 3, B2AR arrestin 0%, Epigenetic derep -4% and PINK1 modulator -1%.
CCN1C(=O)[C@@H]2Cc3c([nH]c4ccccc34)C(c3cc(OC)c(OC)c(OC)c3)N2C1=S (some centres undefined) was read as IL2 activator 94*, B2AR arrestin -1% and PINK1 modulator 8%.
Screening COc1ccc(C(C(=O)NC2CCCC2)N(C(=O)c2snc(-c3ccc(F)cc3)c2N)c2ccc(OC)cc2)cc1 (centres undefined) returned PKM2 activator 0%, IL2 activator -3, B2AR arrestin 1%, Epigenetic derep -1% and PINK1 modulator -4%.
COc1ccc(-c2coc3cc(OC(C)=O)ccc3c2=S)cc1 was read as IL2 activator 0 and PINK1 modulator 18µM*.
For Cc1ncc2c(c1CNC(=O)c1cncs1)CCN(C(=O)c1cccc(-c3cccc(F)c3)c1)C2 the results were PINK1 modulator 0%.
`COc1ccccc1-c1ccc(/C=C2/C=C(C)OC2=O)o1` gave PKM2 activator 13µM*, IL2 activator 1, B2AR arrestin 0%, Epigenetic derep 0% and PINK1 modulator 3%.
Screening COC(=O)c1ccc(C(=O)OC)c(NC(=O)CSc2cccc[n+]2[O-])c1 returned PKM2 activator inconclusive, IL2 activator -4, B2AR arrestin 5µM*, Epigenetic derep inconclusive and PINK1 modulator -4%.
`Cc1oc(-c2ccccc2NC(=O)C2CCCO2)nc1CNC(=O)c1[nH]c2c(C)ccc(C)c2c1C` (centres undefined) gave PINK1 modulator 1%.
Cc1oc(-c2ccccc2NC(=O)C2CCC2)nc1CNC(=O)c1ccccn1 was read as PINK1 modulator 2%.
CN(C)C=Nc1nonc1-c1ccccc1 was read as PKM2 activator -1%, IL2 activator 0, B2AR arrestin 0%, Epigenetic derep 2% and PINK1 modulator 1%.
Cc1c(C(=O)NCCC2CCCN2C)cnn1-c1nccc(-c2ccccc2F)n1 (centres undefined) was read as PINK1 modulator -1%.
Screening COc1cccc(Cc2nc3cccnc3n2C2CCN(C(=O)c3n[nH]c4c3CCCC4)CC2)c1 returned PINK1 modulator 1%.
Screening Cc1ccc(NC(=O)CN2C(=O)N/C(=C/c3ccc(C)s3)C2=O)cc1 returned PKM2 activator 24%, IL2 activator 53*, B2AR arrestin 0%, Epigenetic derep inconclusive and PINK1 modulator 23%.
Screening COc1ccc(S(=O)(=O)N2CCN(C(=O)c3cccs3)CC2)cc1 returned PKM2 activator 14µM*, IL2 activator -1, B2AR arrestin 0%, Epigenetic derep 1% and PINK1 modulator -3%.
For COc1cccc(CNC(=O)c2cnn(-c3ncc4c(n3)-c3ccccc3CCC4)c2C)c1OC the results were PINK1 modulator 1%.
Cc1cc(C(C)(C)C)cc(C)c1C[n+]1ccc2ccccc2c1 was read as IL2 activator -6, B2AR arrestin 0% and PINK1 modulator 45µM*.
